High-throughput results from PubChem BioAssay.
gsp antag = qHTS for Antagonists of gsp, the Etiologic Mutation Responsible for Fibrous Dysplasia/McCune-Albright Syndrome: qHTS; gsp-mutant cells, cAMP HTRF, 30 min; Potency, µM (series often up to 76.9 µM), without a hit: top-dose activity change, negative = inhibition, actives largely listed as inhibitors; 340,000 tested, 0.4% active; calls by dose curve; cell line not stated here;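 also: intracellular cAMP measured with PDE inhibitor Ro 20-1724 present during compound exposure; potency is read from the fitted curve at half-maximal effect; % is scaled to controls: 0 for no effect and ±100 for the full control effect; nearly all actives have a fitted effect of over 65% in size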
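HTRF cAMP read-out (cAMP-d2 plus anti-cAMP antibody-K in lysis buffer, 30 min RT). Before lysis, cells are exposed to compounds with […] for 30 min at 37C in DPBS containing Ca/Mg, BSA and Tween 20.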
RXFP1 ag = qHTS Assay for Agonists of the Relaxin Receptor RXFP1; Relaxin receptor 1 (Homo sapiens), Q9HBX9; HEK293T-RXFP1 cAMP TR-FRET, 30 min; response scale: percent of porcine relaxin response, buffer zero; Potency, µM (highest dose often 57.5 µM), without a hit: top-dose activation, usual class: activators; 370,000 tested, 0.3% active; active = well fitted activation curve with a large enough effect; inconclusive = small, poorly fitted or top-dose-only effect; also: potency is read from the fitted curve at half-maximal effect; % is scaled to controls: 0 for no effect and ±100 for the full control effect; nearly all actives have a fitted effect of over 60% in size
Target sequence (Q9HBX9 whole entry, looked up): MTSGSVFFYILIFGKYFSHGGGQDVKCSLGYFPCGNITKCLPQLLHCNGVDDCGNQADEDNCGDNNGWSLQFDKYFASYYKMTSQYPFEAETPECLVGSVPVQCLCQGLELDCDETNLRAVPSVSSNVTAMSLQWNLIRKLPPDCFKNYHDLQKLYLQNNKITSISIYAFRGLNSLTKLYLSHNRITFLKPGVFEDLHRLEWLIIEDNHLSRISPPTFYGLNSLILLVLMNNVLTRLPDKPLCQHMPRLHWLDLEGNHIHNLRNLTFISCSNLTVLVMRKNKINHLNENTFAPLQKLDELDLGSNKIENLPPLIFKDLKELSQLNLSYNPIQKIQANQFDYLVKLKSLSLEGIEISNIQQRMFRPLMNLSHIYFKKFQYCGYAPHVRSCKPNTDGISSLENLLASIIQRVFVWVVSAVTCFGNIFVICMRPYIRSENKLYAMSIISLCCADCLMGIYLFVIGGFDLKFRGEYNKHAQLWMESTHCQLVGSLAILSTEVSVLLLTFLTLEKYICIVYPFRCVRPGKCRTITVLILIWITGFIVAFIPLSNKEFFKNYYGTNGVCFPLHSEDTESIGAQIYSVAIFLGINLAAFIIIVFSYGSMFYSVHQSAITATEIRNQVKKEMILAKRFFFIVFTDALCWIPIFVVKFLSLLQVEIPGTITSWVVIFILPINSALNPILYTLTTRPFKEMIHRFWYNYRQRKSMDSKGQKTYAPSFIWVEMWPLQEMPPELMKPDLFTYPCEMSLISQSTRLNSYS
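HEK293 cells stably expressing RXFP1, treated 30 min at 37C with compounds plus PDE4 inhibitor Ro 20174; cAMP measured by HTRF TR-FRET. Normalized to buffer and 29 nM porcine relaxin; EC50 by Hill fit.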
RXFP1 antag = qHTS Assay for Antagonists of the Relaxin Receptor RXFP1; AID 1259400, 2018; Relaxin receptor 1 (Homo sapiens), Q9HBX9; 350,000 tested, 0.59% active; HEK293-RXFP1, relaxin-stimulated cAMP HTRF, 30 min; hits give low values; activity change, negative = inhibition, % at 57.5 µM;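 active = activity change of -60% or lower, but not beyond a set lower limit; inconclusive = change between -60% and -40%, or beyond the set limit; inactive = change above -40%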; also: % is scaled to controls: 0 for no effect and ±100 for the full control effect
gsp agonist = qHTS for Agonist of gsp, the Etiologic Mutation Responsible for Fibrous Dysplasia/McCune-Albright Syndrome: qHTS | gsp mutant cells, cAMP HTRF, 30 min | Potency, µM (top dose mostly 76.9 µM), without a hit: at the top dose activation (cAMP increase), most hits filed as activators | 340,000 tested, 0.13% active | AID 624287, 2012; active = well fitted activation curve with a large enough effect; inconclusive = small, poorly fitted or top-dose-only effect, or another doubt; inactive = no such curve, though single readings can be large or run the other way; cell line not stated here;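 also: phosphodiesterase inhibitor Ro 20-1724 added with compounds to block cAMP breakdown; potency is read from the fitted curve at half-maximal effect; nearly all actives have a fitted effect of over 60% in size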
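Cells in DMEM/10% FBS with G418 were pretreated with compounds in DMSO plus […] (300 uM stock) for 30 min at 37C. cAMP was measured by HTRF (cAMP-d2 plus anti-cAMP antibody-K) after 30 min at room temperature.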
Active calls of the source: *; ? = inconclusive; / = no result given; + = active, no number; ! = not active in a repeat; [ ] = another dose, or the depositor's remark. An excerpt weighted towards active compounds, which were near 0.9% of everything screened.

SMILES	gsp antag	RXFP1 ag	RXFP1 antag	gsp agonist
Cc1cc(C)nc(N2CCC(C(=O)N3CCN(c4cc(Cl)ccc4C)CC3)CC2)n1	28µM*	4%	-20	?
O=C(CN1C(=O)c2cccc3cccc(c23)C1=O)NCCN1CCOCC1	13%	14µM*	3	?
O=S(=O)(NCc1nc2cccnc2n1Cc1ccc(F)cc1)c1ccc2c(c1)CCCC2	/	2%	-7	/
Cc1ccc(C)c(N2CCN(C(=O)C3CCN(c4nc5ccc(C)cc5[nH]4)CC3)CC2)c1	/	4%	-69*	/
CCc1ccc2oc(-c3ccc(OC)cc3)cc(=Nc3c(C)n(C)n(-c4ccccc4)c3=O)c2c1	28µM*	2%	-23	-1%
Cn1c(=O)c2sccc2n2c(CCCC(=O)NCc3cccnc3)nnc12	20%	13µM*	26	?
COc1ccc(CSCC(=O)Nc2ccc(S(=O)(=O)N3CCCCCC3)cc2)cc1	-4%	1%	21	-3%
O=C(COC(=O)CCc1nc2ccccc2s1)NC(=O)NCc1ccco1	11µM*	0%	-9	1%[15.4 µM]
Cc1ccc(NC(=O)CSc2ccccc2NC(=O)c2ccccc2Cl)cc1Cl	28µM*	2%	0	-17%
O=C(CCS(=O)(=O)c1nc(-c2cccs2)cc(C(F)(F)F)n1)Nc1ccc(Br)cc1	/	14%	-108*	/
CN(C(=O)c1ccc2c(=O)n3c(nc2c1)CCCCC3)c1ccccc1F	0%	3%	35	-30%
CC(C)(C)c1ccc(C(=O)CC(Sc2ccc(Cl)cc2)C(=O)O)cc1 (configuration not stated)	-31%	0%	-96*	-23%
CN(C)c1cc(Nc2ccc(O)cc2)c([N+](=O)[O-])c2nonc12	-3%	5%	15	24%
Cc1ccc(-c2cc(C(F)(F)F)n3ncc(C(=O)O)c3n2)cc1	-13%	0%	5	-3%
CCOc1ccccc1CNC(=O)c1sc2ncccc2c1-n1cccc1	/	0%	-11	/
CCOc1cc(/C=N/NC(=O)c2ccccc2OCc2ccc(F)cc2)ccc1O	35µM*	-3%	5	?
COc1cccc(N2CCN(C3=NS(=O)(=O)C(c4ccc(C)cc4)=C3C)CC2)c1	/	0%	-9	/
CC1=NOC(=O)/C1=C/c1ccc(-c2ccc(Cl)cc2)o1	/	-3%	/	/
Cc1ccc(OCC(=O)Nc2ccc3nc(Nc4cccc(Cl)c4)cc(C)c3c2)cc1	/	14µM*	-11	/
Cc1ccc(-c2onc(C)c2C)cc1S(=O)(=O)N1CCC(C)CC1	/	4%	-29	/
COc1cccc(N2CCN(Cc3nnc(-c4ccc5c(c4)OCO5)o3)CC2)c1	/	1%	-5	/
CC(=O)c1cccc(NC(=O)c2noc3c2CC(C)CC3)c1 (configuration not stated)	/	0%	-6	/
CSc1nnc(NC(=O)c2nc(S(=O)(=O)Cc3cccc(C)c3)ncc2Cl)s1	40µM*	2%	-73*	-9%[15.4 µM]
Cc1cccc(N2CCN(C(=O)Cn3ncc4c([nH]c5ccccc54)c3=O)CC2C)c1 (configuration not stated)	/	12%	-2	/
O=c1c2c3c(sc2n(Cc2ccccc2F)c(=O)n1-c1ccc(Cl)cc1)CCCC3	/	5%	/	/
SMILES	gsp antag	RXFP1 ag	RXFP1 antag	gsp agonist
O=C1CC(N2CCC(c3nc4ccccc4s3)CC2)C(=O)N1Cc1ccccc1 (configuration not stated)	35µM*	1%	-15	6%
O=C(Nc1ccncc1)c1ccc2c(c1)C(=O)N(C1CCCCC1)C2=O	22µM*	0%	-11	-38%
COc1cc(-c2n[nH]c(=S)n2-c2ccc(C)cc2)cc(OC)c1OC	-8%	-1%	-14	14µM*
Cc1cccc(N2CCN(C(=O)CCn3c(=O)c4cccn4c4cccnc43)CC2)c1C	/	4%	2	/
O=C(Nc1nc(-c2cccnc2)cs1)c1cccc([N+](=O)[O-])c1	3%	0%	-14	10%[15.4 µM]
O=C(CN1C(=O)CCC1=O)Nc1nc(-c2ccc(Oc3ccccc3)cc2)cs1	-23%	0%	-70*	1%
COc1ccccc1NC(=O)COc1ccc(-c2nn(C)c(=O)c3ccccc23)cc1	28µM*	0%	-1	23%[15.4 µM]
COC(=O)c1ccc(NC(=O)CC2C(=O)N(c3cccc(F)c3)C(=O)N2CC(C)C)cc1 (configuration not stated)	/	0%	/	/
O=C1Cc2cc(S(=O)(=O)N3CCN(c4ccccc4)CC3)ccc2N1	-3%	5%	11	-104%
Cn1c(SCc2ccccc2)nccc1=O	5%	/	-8	-2%[15.4 µM]
CN(C)c1ccc(CN(Cc2ccco2)C(=O)c2ccc(C(C)(C)C)cc2)cc1	/	2%	-34	/
Cc1ccccc1S(=O)(=O)Cc1ccc(C(=O)N(C)C2CCCCC2)o1	50µM*	1%	-5	?
O=C(NC(NC(=S)Nc1c(Cl)cccc1Cl)C(Cl)(Cl)Cl)c1cccc([N+](=O)[O-])c1 (configuration not stated)	35µM*	-2%	-38	-12%
Cc1csc2ncc(C(=O)NC(C)c3ccccc3)c(=O)n12 (configuration not stated)	-2%	10%	5	18µM*
Cc1cc(NC(=O)COC(=O)CCNS(=O)(=O)c2c(Cl)cccc2Cl)no1	1%	-4%	-69*	-17%[15.4 µM]
Cc1ccc(Cl)c(OCC(O)CNC(C)(C)C)c1 (configuration not stated)	/	/	-4	/
Cc1ccc(S(=O)(=O)N(CC(=O)Nc2ccccc2C(=O)O)c2ccc(Cl)cc2)cc1	?	4%	-76*	3%[15.4 µM]
CCOC(=O)c1c(C)[nH]c(C(=O)COC(=O)/C=C/c2ccc3c(c2)OCO3)c1C	7%	0%	6	1%[15.4 µM]
CC(CNC(=O)c1nnc(Cc2ccc(F)cc2)o1)c1ccccc1 (configuration not stated)	/	-3%	1	/
CN1N=C(C(N)=O)CCC1=O	/	/	-3	/
COc1ccc(C[C@@H]2OC3(C=CC(=O)C=C3)O[C@H]2Cc2ccc(OC)cc2)cc1	-10%	/	-92*	-14%
Cc1ccc(-c2nc(C(=O)NCC3CCCO3)cc3c2[nH]c2ccccc23)cc1 (configuration not stated)	?	0%	/	/
COC(=O)c1cc2sc(C)cc2n1Cc1nc(-c2ccc(C)cc2)oc1C	/	0%	18	/
CCc1nonc1NC(=O)c1oc2cc(C)c(C)cc2c1C	1%	-2%	12	-3%
C#CC(c1ccccc1)(c1ccccc1)n1ccnc1	/	/	10	-7%
SMILES	gsp antag	RXFP1 ag	RXFP1 antag	gsp agonist
O=Cc1cc(Cl)ccc1OCCN1CCC(Cc2ccccc2)CC1	0%	0%	-109*	-15%
COc1ccc(N(C)C(=O)c2cc3c(s2)-c2ccccc2OC3)cc1	/	0%	-64*	/
c1ccc2c(c1)ncn2CCCCOc1ccc2c(c1)CCC2	?	-2%	0	-5%
CCC(=O)N1N=C(c2ccc(NS(=O)(=O)c3ccccc3)cc2)CC1c1ccco1 (configuration not stated)	32µM*	/	-12	5%
O=C(Oc1ccc(N(C(=O)c2ccncc2)S(=O)(=O)c2ccc(Cl)cc2)cc1)c1ccncc1	0%	-2%	-4	-8%
O=C(Cc1ccc(Cl)cc1)N/N=C/c1cccc(O)c1	50µM*	1%	10	0%
CSc1nc2sc3c(c2c(=O)n1-c1ccc(C)cc1)CCCC3	/	5%	-2	/
